Neddyl block – blocks human cullin neddylation. 0.58% of 360,000 active. AID 651699. calls only at 25 µM. P61081+Q13564. TR-FRET cullin neddylation, biochemical; in the data active = inhibition above about 36%
UHRF1 binding – human UHRF1 methylated DNA binding inhibitors; Q96T88; UHRF1 binding to methylated oligo, TR-FRET; inhibition, % at 4.4 µM; 0.75% of 370,000 active; AID 687016; in the data active = inhibition above about 21%;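 note: UHRF1 SRA domain binding a hemimethylated CpG hairpin DNA probe; 0% = median of test compound wells and 100% = reference inhibitor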
UBC13 polyUb – inhibitors of human UBC13 polyubiquitin chain formation | 0.47% of 330,000 active | TR-FRET | inhibition, % at 20 µM | AID 485273 | P61088; in the data active = inhibition above about 45%, passing the limit was not always enough
MBD2 inh – MBD2-methylated oligo binding inhibition | Q9UBB5 | TR-FRET, MBD2 binding to methylated oligonucleotide | inhibition, % at 4.4 µM | 0.31% of 370,000 active; in the data active = inhibition above about 13%
* hit, by the source's call; i = inactive; x = no result given; + = active, no number. A selection: hits, their analogues and other compounds. The true share with any hit is near 1.8%.

SMILES	Neddyl block	UHRF1 binding	UBC13 polyUb	MBD2 inh
CC1(C)Cc2nc(NCCCO)c(C#N)cc2CO1	x	3.2	14.9	-5.3
CS(=O)(=O)c1cccc(C(=O)Nc2cccc(-c3nc4ccccc4[nH]3)c2)c1	i	20.8*	-3.6	2.9
c1ccc(-c2cc(NCCN3CCCCC3)c3ccccc3n2)cc1	i	21.3*	15.6	12.7
COCN(C#N)c1nc(N(C)C)nc(N(C)C)n1	i	44.5*	2.4	-0.1
CC(CNC(=O)CC[C@H]1O[C@@H](n2cnc3c(NC(=O)c4ccccc4)ncnc32)[C@H](O)[C@@H]1O)c1ccccc1 (some centres undefined)	i	27.0*	x	-0.4
Cc1nnc2ccc(-c3ccc(NS(=O)(=O)c4ccc(Cl)s4)cc3)nn12	+	-1.9	-2.5	-4.8
COc1ccc(S(=O)(=O)Nc2ccccc2C(=O)NCc2cccnc2)cc1C	+	0.0	11.3	-6.9
CC1(C)Oc2ccc3ccc(=O)oc3c2[C@@H](O)[C@H]1O	x	1.9	-6.5	4.8
Cc1ccccc1-n1nnnc1SCC(=O)Nc1ccc(S(=O)(=O)N2CCCC2)cc1	i	5.4	-8.0	1.0
CC[C@@]12C(=O)N(c3cccc(F)c3)C(=O)N1[C@H](c1cccc(C)c1)[C@@H]1C(=O)N(Cc3ccccc3)C(=O)[C@@H]12	i	-4.2	13.2	-3.6
Cc1ccc(Cc2c(-c3ccccc3)nc3c(C)cc(Br)cn23)cc1	i	14.2	x	3.7
COc1cccc(OC)c1C(=O)Nc1ccc(N2CCN(C(=O)c3cccs3)CC2)cc1	i	0.6	-0.5	-2.8
CCOC(=O)C(Cc1ccc(OC)c([N+](=O)[O-])c1)NC(=O)CCC(=O)Nc1ccc(OC)cc1 (centres undefined)	i	27.6*	-3.8	-6.5
COc1ccc(C(=O)N2CCCC2(C#N)c2ccccc2)cc1[N+](=O)[O-] (centres undefined)	i	-0.8	-8.3	-3.4
CC(C)C[C@H]1CN(CCCC[C@@H]2CNC(=O)C(=O)N2CC2CCCCC2)C(=O)C(=O)N1CCc1ccccc1	i	21.4*	x	3.9
Cc1ccccc1N/C(SCc1ccc(Cl)cc1)=C(/C#N)C(=O)NCc1ccco1	i	21.6*	-0.9	6.0
O=C(Nc1ccc(N2CCCCC2)cc1)c1cc([N+](=O)[O-])cc([N+](=O)[O-])c1	i	-3.9	-17.6	-2.5
COc1ccc(C2CC(=O)NC3=C2C(=O)CCC3)cc1Cl (centres undefined)	i	-0.1	0.0	0.4
O=C(Cn1cnc2sc(-c3ccccc3)cc2c1=O)NCc1ccco1	i	50.5*	-24.8	10.2
COc1ccc(C(=O)Nc2ccnn2C2CCN(CCC(C)c3ccc(C)o3)CC2)cc1 (centres undefined)	i	0.1	3.0	2.9
Cc1ccc(NC(=O)COc2ccc3oc4c(c3c2)CCCC4)nc1	i	25.5*	-1.9	6.1
Cc1ccccc1C(=O)N1CCN(c2ccc(N3CCOCC3)nn2)CC1	+	-0.5	22.8	0.6
Cc1nc(C/C(=N\N)c2ccc(O)cc2O)cs1	i	-4.5	-9.1	1.8
O=C(O)c1cccc2cccc(-c3c4ccc(=O)c(O)c-4oc4c(O)c(O)ccc34)c12	i	91.6*	x	66.5*
O=C(CSc1n[nH]c(=O)n1-c1ccccc1)Nc1ccccc1	i	-1.6	3.5	-6.2
SMILES	Neddyl block	UHRF1 binding	UBC13 polyUb	MBD2 inh
COc1cccc(Cn2c3ccc(NC(=O)CCc4ccc(F)cc4)cc3c(=O)n2C)c1	x	-1.3	x	0.7
COCCCNC(=O)c1cc2c(=O)n(C)c3ccccc3c2n1C	i	4.3	3.9	0.5
O=C(CSc1nnc(-c2cccc(F)c2)o1)NC1CCCC1	i	-3.6	0.1	0.5
O=C(CSc1ccccn1)Nc1nc2ccccc2s1	i	-1.9	11.6	1.1
CC(=O)c1c(C)[nH]c(C(=O)OCc2ccc([N+](=O)[O-])cc2)c1C	i	-0.9	4.3	-0.8
O=c1[nH]c(SCc2nc3ccccc3c(=O)n2-c2ccccc2)nc2ccccc12	i	34.8*	-12.5	-6.5
COc1ccc(NC(=O)C2CC(c3ccccc3O)=NO2)cc1OC (centres undefined)	i	-0.2	6.1	-1.5
Cn1nc(C(F)(F)F)c(-c2cccc(C(F)(F)F)c2)c1NC(=O)c1nccnc1C(=O)O	i	-0.8	4.5	-1.4
C[C@H](CO)N1C[C@H](C)[C@H](CN(C)C(=O)c2ccccn2)Oc2cc(C#Cc3ccc(F)cc3)ccc2S1(=O)=O	i	17.9	x	3.7
O=C(CCc1c[nH]c2ccccc12)N1CCN(c2ccc(F)cc2)CC1	i	3.7	-7.6	2.6
COc1ccccc1N1CCN(C(=O)COc2cc(C)cc(C)c2)CC1	i	27.5*	-13.8	10.4
O=C(Nc1sc2c(c1C(=O)O)CCCCC2)c1ccco1	i	0.9	0.9	0.9
Cn1c(N)c(S(=O)(=O)N2CCCC2)c(=O)n(C)c1=O	i	1.0	-7.5	-2.5
Cc1ccc(CN2CCN(CC(=O)O)C2=O)cc1	i	2.5	-4.1	0.1
NCCCCCc1cn([C@@H](CCC(=O)O)C(=O)NCCCCCCCCCCC(=O)N2CCNCC2)nn1	i	-1.3	4.6	-3.3
COc1ccc(C(=O)Cn2c(NCCCO)nc3ccccc32)cc1	i	-1.6	x	-4.3
CCOc1ccc(CNC(=O)CCc2cn(C)c3ccccc23)cc1OC	i	58.6*	-3.9	2.6
Cc1cccc(NC(=O)CCS(=O)(=O)c2cccc3nonc23)c1C	i	26.7*	-5.3	11.2
Cc1c(N2C(=O)/C(=C/c3cccc4ccccc34)SC2=S)c(=O)n(-c2ccccc2)n1C	i	30.8*	-8.8	-1.6
CCCCNCC(O)(c1ccc(Cl)cc1)c1ccc(Cl)cc1	i	57.1*	15.8	2.5
Cc1cccc(C(=O)N2CCN(C(=O)c3cccc(C)c3)C(C)C2)c1 (centres undefined)	i	3.0	-7.0	1.7
N=c1c(C(=O)NCCN2CCOCC2)cc2c(=O)n3ccccc3nc2n1Cc1ccc(F)cc1	+	0.3	3.5	-5.0
CC(C)NC(=O)C1(C)Cc2c(-c3cccc(C(F)(F)F)c3)ccnc2O1 (centres undefined)	i	37.6*	x	-7.6
Cc1c(C(=O)NCCn2ccc3ccccc32)cccc1[N+](=O)[O-]	i	0.3	3.8	0.5
COc1ccc(-c2cc3c(c4c2ccn4C)C2CCC3C2)cc1F (centres undefined)	i	0.7	x	5.0
SMILES	Neddyl block	UHRF1 binding	UBC13 polyUb	MBD2 inh
O=C(Nc1sc2c(c1C(=O)NCCO)CCCC2)c1ccco1	+	2.1	9.7	0.1
O=C1O[C@@H](c2ccc(O)cc2)Cc2cccc(O)c21	+	0.0	24.6	-0.5
CC(C)(Oc1ccc(Cl)cc1)C(=O)Nc1ncccn1	i	21.6*	-4.7	12.7
Cc1nnc(N2CCC(C(=O)N3CCCCC3)CC2)c2nn(-c3ccc(Cl)cc3)c(C)c12	i	x	4.3	x
Nc1cc(S(=O)(=O)O)cc([N+](=O)[O-])c1O	i	80.7*	-27.4	10.2
CCN(CC)c1ccc(/C=N/NC(=O)c2cccc(N3CCCC3=O)c2)cc1	+	-2.4	-7.4	-6.0
O=C1CS/C(=N\N=C\c2ccccc2Cl)N1CC1CC1	i	24.7*	-9.3	10.9

High-throughput results deposited in PubChem BioAssay by several laboratories.
